# From paper doi:10.1101/2025.02.07.636106
# Key:
# Histone deacetylase 1 = Histone deacetylase 1 (UniProt Q13547); assay: cross-link between two proteins; affinity purification or IP with mass spectrometry; cross-linking mass spectrometry
# 14-3-3 protein epsilon = 14-3-3 protein epsilon (UniProt P62258); assay: cross-linking mass spectrometry
# [1] = target: Calcineurin B homologous protein 1 (UniProt Q99653); assay: cross-linking mass spectrometry
# [2] = target: Charged multivesicular body protein 1a (UniProt Q9HD42); assay: cross-linking mass spectrometry
# [3] = target: Charged multivesicular body protein 1b (UniProt Q7LBR1); assay: cross-linking mass spectrometry
# [4] = target: Charged multivesicular body protein 3 (UniProt Q9Y3E7); assay: cross-linking mass spectrometry
# [5] = target: Melanoma inhibitory activity protein 2 (UniProt Q96PC5); assay: cross-link between two proteins; cross-linking mass spectrometry
# [6] = target: Charged multivesicular body protein 4b (UniProt Q9H444); assay: cross-linking mass spectrometry
# [7] = target: Endoplasmic reticulum resident protein 44 (UniProt Q9BS26); assay: cross-linking mass spectrometry
# Integrin beta-5 = Integrin beta-5 (UniProt P18084); assay: cross-linking mass spectrometry
# Laminin subunit gamma-1 = Laminin subunit gamma-1 (UniProt P11047); assay: cross-linking mass spectrometry
# [8] = target: Splicing factor 3A subunit 1 (UniProt Q15459); assay: cross-linking mass spectrometry
# [9] = target: Splicing factor 3B subunit 2 (UniProt Q13435); assay: cross-linking mass spectrometry
# [10] = target: Splicing factor 3B subunit 5 (UniProt Q9BWJ5); assay: cross-linking mass spectrometry
# Splicing factor 45 = Splicing factor 45 (UniProt Q96I25); assay: cross-linking mass spectrometry
# Syntaxin-8 = Syntaxin-8 (UniProt Q9UNK0); assay: cross-linking mass spectrometry
# [11] = target: U1 small nuclear ribonucleoprotein A (UniProt P09012); assay: cross-linking mass spectrometry
# [12] = target: Vacuolar protein sorting-associated protein 16 homolog (UniProt Q9H269); assay: cross-linking mass spectrometry
# [13] = target: Vacuolar protein sorting-associated protein 45 (UniProt Q9NRW7); assay: cross-linking mass spectrometry
# [14] = target: Vesicle transport through interaction with t-SNAREs homolog 1A (UniProt Q96AJ9); assay: cross-linking mass spectrometry
# [15] = target: Metastasis-associated protein MTA2 (UniProt O94776); assay: cross-link between two proteins; cross-linking mass spectrometry
# [16] = target: Methyl-CpG-binding domain protein 2 (UniProt Q9UBB5); assay: as above
# [17] = target: Methyl-CpG-binding domain protein 3 (UniProt O95983); assay: as above
# Plexin-A1 = Plexin-A1 (UniProt Q9UIW2); assay: as above
# [18] = target: Polyadenylate-binding protein 3 (UniProt Q9H361); assay: as above
# [19] = target: Probable serine carboxypeptidase CPVL (UniProt Q9H3G5); assay: as above
# [20] = target: Proteasome subunit beta type-3 (UniProt P49720); assay: as above
# [21] = target: Putative elongation factor 1-alpha-like 3 (UniProt Q5VTE0); assay: as above
# [22] = target: Putative heat shock protein HSP 90-alpha A4 (UniProt Q58FG1); assay: as above
# RNA-binding protein Raly = RNA-binding protein Raly (UniProt Q9UKM9); assay: as above
# [23] = target: SIR2 antiphage-like protein 2 (UniProt Q9NWS6); assay: as above
# [24] = target: Serine palmitoyltransferase 2 (UniProt O15270); assay: as above
# [25] = target: Serine/threonine-protein kinase MARK2 (UniProt Q7KZI7); assay: as above
# [26] = target: Splicing factor 3B subunit 2 (UniProt Q13435); assay: as above
# [27] = target: Structural maintenance of chromosomes protein 3 (UniProt Q9UQE7); assay: as above
# [28] = target: Succinate dehydrogenase [ubiquinone] flavoprotein subunit, mitochondrial (UniProt P31040); assay: as above
# THO complex subunit 2 = THO complex subunit 2 (UniProt Q8NI27); assay: as above
# THO complex subunit 3 = THO complex subunit 3 (UniProt Q96J01); assay: as above
# [29] = target: Transcriptional repressor p66-beta (UniProt Q8WXI9); assay: as above
# [30] = target: Transforming protein RhoA (UniProt P61586); assay: as above
# [31] = target: V-type proton ATPase subunit D (UniProt Q9Y5K8); assay: as above
# Chain of V-type proton ATPase subunit D (Q9Y5K8 whole entry): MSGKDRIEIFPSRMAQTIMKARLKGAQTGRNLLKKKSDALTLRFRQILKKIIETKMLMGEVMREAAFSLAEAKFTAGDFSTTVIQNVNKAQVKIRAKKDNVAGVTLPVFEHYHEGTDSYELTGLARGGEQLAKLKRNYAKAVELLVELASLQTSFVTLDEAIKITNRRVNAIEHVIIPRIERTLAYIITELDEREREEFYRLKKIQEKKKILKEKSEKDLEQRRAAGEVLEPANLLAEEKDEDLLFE
# Chain of Vesicle transport through interaction with t-SNAREs homolog 1A (Q96AJ9 whole entry): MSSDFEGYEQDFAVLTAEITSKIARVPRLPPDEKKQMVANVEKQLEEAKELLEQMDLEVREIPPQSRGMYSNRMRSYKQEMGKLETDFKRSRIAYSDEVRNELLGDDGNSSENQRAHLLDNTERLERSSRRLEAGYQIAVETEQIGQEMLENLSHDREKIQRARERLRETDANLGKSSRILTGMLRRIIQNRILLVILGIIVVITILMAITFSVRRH
# Chain of Charged multivesicular body protein 3 (Q9Y3E7 whole entry): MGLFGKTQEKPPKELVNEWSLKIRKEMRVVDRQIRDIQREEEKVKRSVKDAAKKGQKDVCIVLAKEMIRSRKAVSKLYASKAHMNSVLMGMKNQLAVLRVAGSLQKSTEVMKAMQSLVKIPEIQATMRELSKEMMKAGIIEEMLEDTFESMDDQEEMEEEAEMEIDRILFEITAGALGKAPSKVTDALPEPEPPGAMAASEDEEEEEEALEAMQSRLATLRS
# Chain of Charged multivesicular body protein 1a (Q9HD42 whole entry): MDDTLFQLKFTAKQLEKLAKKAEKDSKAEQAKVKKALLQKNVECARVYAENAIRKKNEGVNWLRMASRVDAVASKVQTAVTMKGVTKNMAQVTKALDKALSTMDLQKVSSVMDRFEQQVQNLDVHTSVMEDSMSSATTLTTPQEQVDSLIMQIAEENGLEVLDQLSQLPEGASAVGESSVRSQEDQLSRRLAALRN
# Chain of Probable serine carboxypeptidase CPVL (Q9H3G5 whole entry): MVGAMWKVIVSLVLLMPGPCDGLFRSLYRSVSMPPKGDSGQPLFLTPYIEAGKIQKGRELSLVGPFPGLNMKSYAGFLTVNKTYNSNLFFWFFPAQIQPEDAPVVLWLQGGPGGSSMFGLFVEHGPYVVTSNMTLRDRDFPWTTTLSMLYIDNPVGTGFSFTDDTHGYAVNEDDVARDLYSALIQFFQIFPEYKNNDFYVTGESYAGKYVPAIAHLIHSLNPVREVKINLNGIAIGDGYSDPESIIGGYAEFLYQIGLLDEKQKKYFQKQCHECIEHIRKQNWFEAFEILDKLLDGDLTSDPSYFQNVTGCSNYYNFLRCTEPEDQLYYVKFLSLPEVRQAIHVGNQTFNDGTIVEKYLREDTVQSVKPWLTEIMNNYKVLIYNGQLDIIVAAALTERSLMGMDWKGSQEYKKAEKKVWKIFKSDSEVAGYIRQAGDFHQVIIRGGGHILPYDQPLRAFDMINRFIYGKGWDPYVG
# Chain of U1 small nuclear ribonucleoprotein A (P09012 whole entry): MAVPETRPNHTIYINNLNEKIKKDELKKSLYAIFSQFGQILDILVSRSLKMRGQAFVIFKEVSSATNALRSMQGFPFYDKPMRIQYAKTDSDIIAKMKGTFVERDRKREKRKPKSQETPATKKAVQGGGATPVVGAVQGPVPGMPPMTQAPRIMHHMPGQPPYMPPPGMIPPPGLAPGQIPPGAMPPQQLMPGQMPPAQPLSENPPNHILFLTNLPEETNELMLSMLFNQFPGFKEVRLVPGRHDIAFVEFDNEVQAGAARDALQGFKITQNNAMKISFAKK
# Chain of MAP/microtubule affinity-regulating kinase 3, P27448 (P27448 whole entry): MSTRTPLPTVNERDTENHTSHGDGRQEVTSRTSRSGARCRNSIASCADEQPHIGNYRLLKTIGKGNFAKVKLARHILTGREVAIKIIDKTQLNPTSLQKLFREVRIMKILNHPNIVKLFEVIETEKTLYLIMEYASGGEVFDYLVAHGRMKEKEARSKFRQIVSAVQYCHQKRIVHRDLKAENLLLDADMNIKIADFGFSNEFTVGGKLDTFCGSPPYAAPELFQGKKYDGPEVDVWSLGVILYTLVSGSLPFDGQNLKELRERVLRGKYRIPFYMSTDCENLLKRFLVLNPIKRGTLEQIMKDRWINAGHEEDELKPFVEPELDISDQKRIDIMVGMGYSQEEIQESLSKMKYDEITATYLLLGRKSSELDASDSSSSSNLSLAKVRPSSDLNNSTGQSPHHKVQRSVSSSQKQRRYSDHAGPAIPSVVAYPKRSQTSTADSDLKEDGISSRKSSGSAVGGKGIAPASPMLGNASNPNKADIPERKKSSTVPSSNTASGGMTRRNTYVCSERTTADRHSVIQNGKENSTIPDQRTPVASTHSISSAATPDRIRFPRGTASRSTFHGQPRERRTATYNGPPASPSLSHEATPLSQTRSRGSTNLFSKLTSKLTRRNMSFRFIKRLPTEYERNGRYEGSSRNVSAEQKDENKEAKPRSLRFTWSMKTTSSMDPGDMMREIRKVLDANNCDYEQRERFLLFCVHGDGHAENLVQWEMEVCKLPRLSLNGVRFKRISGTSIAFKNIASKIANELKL
# Chain of Splicing factor 3B subunit 5 (Q9BWJ5 whole entry): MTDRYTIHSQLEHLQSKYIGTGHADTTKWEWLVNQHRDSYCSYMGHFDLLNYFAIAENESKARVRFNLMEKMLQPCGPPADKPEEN
# Chain of Rho-related GTP-binding protein RhoC, P08134 (P08134 whole entry): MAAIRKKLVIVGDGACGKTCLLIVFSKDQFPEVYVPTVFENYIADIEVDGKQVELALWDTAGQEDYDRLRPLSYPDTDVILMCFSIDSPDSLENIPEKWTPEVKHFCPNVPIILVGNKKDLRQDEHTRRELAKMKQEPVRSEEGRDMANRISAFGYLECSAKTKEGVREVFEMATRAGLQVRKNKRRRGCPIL
# Chain of THO complex subunit 3 (Q96J01 whole entry, one chain of several): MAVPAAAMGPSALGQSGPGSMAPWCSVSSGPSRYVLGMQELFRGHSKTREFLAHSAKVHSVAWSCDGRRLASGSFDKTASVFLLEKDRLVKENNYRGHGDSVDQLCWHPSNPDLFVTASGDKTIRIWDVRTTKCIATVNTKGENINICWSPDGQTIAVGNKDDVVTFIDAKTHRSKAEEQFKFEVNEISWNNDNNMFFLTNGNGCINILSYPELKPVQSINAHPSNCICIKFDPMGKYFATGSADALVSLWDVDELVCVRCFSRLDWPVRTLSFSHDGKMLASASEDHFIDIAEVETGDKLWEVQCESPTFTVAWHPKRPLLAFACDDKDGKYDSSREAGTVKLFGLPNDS
# Chain of Protein disulfide-isomerase, P07237 (P07237 whole entry): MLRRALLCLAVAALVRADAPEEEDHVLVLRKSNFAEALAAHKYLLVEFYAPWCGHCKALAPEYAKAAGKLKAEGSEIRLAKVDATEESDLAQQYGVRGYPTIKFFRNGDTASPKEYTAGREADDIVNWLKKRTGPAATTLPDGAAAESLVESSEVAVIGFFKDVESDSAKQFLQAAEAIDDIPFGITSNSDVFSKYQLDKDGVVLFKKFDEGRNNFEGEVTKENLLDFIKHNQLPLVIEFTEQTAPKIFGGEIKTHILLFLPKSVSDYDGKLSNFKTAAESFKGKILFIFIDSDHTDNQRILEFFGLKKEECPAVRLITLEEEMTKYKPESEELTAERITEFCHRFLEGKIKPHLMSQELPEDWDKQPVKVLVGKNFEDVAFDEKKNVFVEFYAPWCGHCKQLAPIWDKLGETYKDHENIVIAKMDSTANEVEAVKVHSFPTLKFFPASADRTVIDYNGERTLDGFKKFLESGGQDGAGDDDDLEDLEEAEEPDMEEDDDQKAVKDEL
# Chain of Vacuolar protein sorting-associated protein 45 (Q9NRW7 whole entry): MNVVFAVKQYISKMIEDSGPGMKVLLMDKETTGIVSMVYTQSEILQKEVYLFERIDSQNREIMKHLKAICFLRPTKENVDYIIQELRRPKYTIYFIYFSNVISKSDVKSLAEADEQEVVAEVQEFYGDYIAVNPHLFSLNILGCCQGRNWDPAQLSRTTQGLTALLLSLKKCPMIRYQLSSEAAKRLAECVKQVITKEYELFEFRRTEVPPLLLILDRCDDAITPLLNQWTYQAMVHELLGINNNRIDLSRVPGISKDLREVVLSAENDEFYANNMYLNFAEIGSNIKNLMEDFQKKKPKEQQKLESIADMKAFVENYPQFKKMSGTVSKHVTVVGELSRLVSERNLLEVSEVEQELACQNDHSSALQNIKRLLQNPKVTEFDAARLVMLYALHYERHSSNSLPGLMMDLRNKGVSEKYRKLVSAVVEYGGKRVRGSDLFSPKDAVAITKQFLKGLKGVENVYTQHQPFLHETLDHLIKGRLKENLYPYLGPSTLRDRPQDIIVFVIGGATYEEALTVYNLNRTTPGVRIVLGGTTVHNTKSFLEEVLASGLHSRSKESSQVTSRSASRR
# Chain of Metastasis-associated protein MTA2 (O94776 whole entry, the tested form may be a part): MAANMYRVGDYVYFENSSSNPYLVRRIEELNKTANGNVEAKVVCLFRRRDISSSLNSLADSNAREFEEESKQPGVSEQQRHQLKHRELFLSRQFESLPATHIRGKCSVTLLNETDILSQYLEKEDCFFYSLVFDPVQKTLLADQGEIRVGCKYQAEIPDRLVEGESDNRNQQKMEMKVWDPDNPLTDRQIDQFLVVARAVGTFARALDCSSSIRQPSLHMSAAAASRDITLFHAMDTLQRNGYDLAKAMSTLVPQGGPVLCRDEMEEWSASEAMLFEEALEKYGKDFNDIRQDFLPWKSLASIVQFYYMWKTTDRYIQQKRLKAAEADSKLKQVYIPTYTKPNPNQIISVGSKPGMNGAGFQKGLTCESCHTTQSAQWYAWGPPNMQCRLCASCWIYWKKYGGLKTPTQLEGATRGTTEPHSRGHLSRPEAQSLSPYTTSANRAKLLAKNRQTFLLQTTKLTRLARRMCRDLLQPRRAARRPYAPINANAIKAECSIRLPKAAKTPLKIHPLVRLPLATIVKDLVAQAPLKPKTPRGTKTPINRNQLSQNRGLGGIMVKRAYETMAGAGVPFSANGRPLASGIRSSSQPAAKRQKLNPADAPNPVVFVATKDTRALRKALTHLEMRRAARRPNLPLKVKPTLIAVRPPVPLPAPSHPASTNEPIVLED
substance,measurement,setting,value
"Paired amphipathic helix protein Sin3b, O75182",listed as a hit,Histone deacetylase 1,yes
"14-3-3 protein gamma, P61981",listed as a hit,14-3-3 protein epsilon,yes
"Glycerol-3-phosphate acyltransferase 4, Q86UL3",listed as a hit,[1],yes
"Charged multivesicular body protein 2a, O43633",listed as a hit,[2],yes
same,listed as a hit,[3],yes
same,listed as a hit,[4],yes
same,listed as a hit,[5],yes
"Charged multivesicular body protein 1b, Q7LBR1",listed as a hit,[2],yes
same,listed as a hit,[4],yes
"Programmed cell death 6-interacting protein, Q8WUM4",listed as a hit,[6],yes
"Peroxiredoxin-4, Q13162",listed as a hit,[7],yes
"Integrin alpha-V, P06756",listed as a hit,Integrin beta-5,yes
"Laminin subunit beta-1, P07942",listed as a hit,Laminin subunit gamma-1,yes
"Splicing factor 3A subunit 2, Q15428",listed as a hit,[8],yes
"U2 small nuclear ribonucleoprotein A', P09661",listed as a hit,[9],yes
"Splicing factor 3B subunit 3, Q15393",listed as a hit,[10],yes
"U2 snRNP-associated SURP motif-containing protein, O15042",listed as a hit,Splicing factor 45,yes
"Vesicle transport through interaction with t-SNAREs homolog 1B, Q9UEU0",listed as a hit,Syntaxin-8,yes
"U2 small nuclear ribonucleoprotein B'', P08579",listed as a hit,[11],yes
"Vacuolar protein sorting-associated protein 33A, Q96AX1",listed as a hit,[12],yes
"Syntaxin-16, O14662",listed as a hit,[13],yes
same,listed as a hit,[14],yes
"Alpha-soluble NSF attachment protein, P54920",listed as a hit,[14],yes
"U3 small nucleolar RNA-interacting protein 2, O43818",listed as a hit,[15],yes
"Metastasis-associated protein MTA2, O94776",listed as a hit,[16],yes
same,listed as a hit,[17],yes
"Coiled-coil domain-containing protein 7, Q96M83",listed as a hit,Plexin-A1,yes
"Polyadenylate-binding protein 4, Q13310",listed as a hit,[18],yes
"Protein ZBED11, P0CF97",listed as a hit,[19],yes
"Proteasome subunit beta type-5, P28074",listed as a hit,[20],yes
"Elongation factor 1-beta, P24534",listed as a hit,[21],yes
"Putative heat shock protein HSP 90-beta 2, Q58FF8",listed as a hit,[22],yes
"RNA-binding Raly-like protein, Q86SE5",listed as a hit,RNA-binding protein Raly,yes
"Protein disulfide-isomerase, P07237",listed as a hit,[23],yes
"Serine palmitoyltransferase 1, O15269",listed as a hit,[24],yes
"MAP/microtubule affinity-regulating kinase 3, P27448",listed as a hit,[25],yes
"Microtubule-associated protein 1B, P46821",listed as a hit,[26],yes
"Titin, Q8WZ42",listed as a hit,[27],yes
"Homeobox protein Hox-B3, P14651",listed as a hit,[28],yes
"Flotillin-2, Q14254",listed as a hit,THO complex subunit 2,yes
"THO complex subunit 5, Q13769",listed as a hit,THO complex subunit 3,yes
"Interferon-inducible double-stranded RNA-dependent protein kinase activator A, O75569",listed as a hit,[29],yes
"Rho-related GTP-binding protein RhoC, P08134",listed as a hit,[30],yes
"Frizzled-9, O00144",listed as a hit,[31],yes
